Hits are enriched below; roughly 19% of the tested compounds scored in any of these assays.
uPA generation – inhibitors of cell surface uPA generation | cell surface uPA generation assay, qHTS | Potency, µM (highest dose often 38.3 µM), usual class: inhibitors | 0.31% of 330,000 active | AID 540303; active = well fitted inhibition curve with a large enough effect; inconclusive = small, poorly fitted or top-dose-only effect; inactive = no such curve, though single readings can be large or run the other way; tested in mouse RAW 264.7 cells; also: nearly all actives have a fitted effect of over 55% in size
TDP1 cell CPT – growth inhibition of DT40 Tdp1-/-;hTDP1 cells with camptothecin (screen for TDP1 inhibitors); AID 686979; Potency, µM (highest dose often 46.2 µM), most hits filed as inhibitors; 12% of 420,000 active; chicken DT40 Tdp1-/-;hTDP1 cells + 20 nM CPT, ATP luminescence, 48 h; also: nearly all actives have a fitted effect of over 55% in size
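Chicken DT40 Tdp1-/- cells complemented with human TDP1, 400 cells/well, exposed to compounds plus 20 nM camptothecin for at least 48 h at 37 C; viability read as ATP content by CellTiter-Glo luminescence.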
IL1B secr inh – inflammasome signaling inhibition, IL-1 beta readout; THP-1 LPS/ATP IL-1B secretion, AlphaLISA, 16 h; stronger effect = lower value; activity change, % at 57.5 µM; 4.7% of 360,000 active; AID 743279; in the data active = activity change below about -50%; inconclusive = mostly about -30% to -49%
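Secreted IL-1B measured by AlphaLISA bead assay after 16 h compound exposure of THP-1 cells; compounds (final up to 57.5 uM) added 1 h before LPS (250 ng/mL) and ATP (1.25 mM) stimulation; lower signal means less secretion.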
TDP1 cell noCPT – qHTS for Inhibitors of human tyrosyl-DNA phosphodiesterase 1 (TDP1): qHTS in cells in absence of CPT | DT40 Tdp1-/- hTDP1 cells, no CPT, ATP luminescence, 48 h | Potency, µM (titrated, usually from 46.2 µM), hits mostly inhibitors | 15% of 420,000 active | AID 686978, 2013; also: nearly all actives have a fitted effect of over 55% in size
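Chicken DT40 Tdp1-/- cells complemented with human TDP1, screened without camptothecin (DMSO vehicle only), 400 cells/well. Compounds pin-transferred, cells incubated at 37 °C for at least 48 hr. Growth read as ATP-dependent luminescence (CellTiter-Glo, 30 min at RT).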
HT1080NT lethal – kills 2HG-producing HT-1080-NT fibrosarcoma cells; AID 686970; HT-1080-NT fibrosarcoma viability, CellTiter-Glo ATP luminescence, 48 h; 1.6% of 360,000 active; Potency, µM (highest dose often 46.1 µM), usual class: cytotoxic;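 also: NT is the 2HG producing partner of a matched IDH1 knockdown line; nearly all actives have a fitted effect of over 55% in size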
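HT-1080-NT; 750 cells/well; 5% FBS RPMI; 48 h compound, 37 degrees C; CellTiter-Glo luminescence; curve fitting and curve-class assignment.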
HT1080 IDH1KD tx – HT-1080 IDH1 knockdown cell toxicity (counter line); Potency, µM (top dose mostly 46.1 µM), most hits filed as cytotoxic; AID 686971; 2% of 360,000 active; HT-1080 IDH1 knockdown viability, ATP luminescence, 48 h
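Luminescent ATP read-out (CellTiter-Glo, 10 min at room temperature) after 48 h compound exposure at 37 °C gave viability of IDH1-knockdown HT-1080 cells. Activity was normalised to DMSO and cell-free wells, then fitted as concentration-response curves.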
Large screens that a line does not name were inactive. Unless noted, calls follow the shape of the dose curve; as a rule, active = well fitted curve in the direction sought with a large enough effect; inconclusive = small, poorly fitted or top-dose-only effect, or another doubt; inactive = no such curve, though single readings can be large; an effect the other way counts as inactive or inconclusive.

CCc1ccccc1NC(=O)Cn1nnc2sc3c(c2c1=O)CCC(C(C)(C)C)C3 (stereo not given)	TDP1 cell CPT 16µM, TDP1 cell noCPT 15µM (no result: uPA generation, IL1B secr inh, HT1080NT lethal, HT1080 IDH1KD tx)
Fc1ccc(CNC(=S)NCc2ccc(F)cc2)cc1	none
Cc1nc2cc(NC(=O)N3CCN(c4ccccn4)CC3)ccc2o1	none
COc1cccc(CNC(=O)CCc2c(C)c3cc4c(C)coc4cc3oc2=O)c1	TDP1 cell CPT 13µM, TDP1 cell noCPT 16µM (no result: uPA generation, IL1B secr inh, HT1080NT lethal, HT1080 IDH1KD tx)
COc1ccc(C(CNc2ncnc3sc(C)c(C)c23)N(C)C)cc1 (stereo not given)	TDP1 cell CPT inconclusive, TDP1 cell noCPT 23µM
CC(C(=O)NC1CCCC1)n1c(C2CC2)nc2ccccc21 (stereo not given)	none (no result: uPA generation)
CC(=C/c1ccccc1)/C=N/n1c(-c2ccncc2)n[nH]c1=S	TDP1 cell CPT inconclusive, TDP1 cell noCPT 16.4µM
O=[N+]([O-])c1ccc(N2CCc3ccccc3C2)cc1	TDP1 cell CPT inconclusive, TDP1 cell noCPT 18.4µM
Fc1cccc(Cl)c1Cn1nnc2c(NCc3ccccn3)ncnc21	TDP1 cell CPT inconclusive, IL1B secr inh -59
COCCNC(=O)c1c(NC(=O)c2cc(=O)c3cc(Cl)ccc3o2)sc2c1CCCC2	none (no result: uPA generation, IL1B secr inh, HT1080NT lethal, HT1080 IDH1KD tx)
CC1(C)Cc2cccc(Oc3cc(NN4CCCCC4)c([N+](=O)[O-])cc3[N+](=O)[O-])c2O1	TDP1 cell CPT inconclusive, TDP1 cell noCPT 16µM
Cc1ccc2c(=O)cc(C(=O)Nc3c(C(=O)c4ccccc4)oc4ccccc34)oc2c1C	none (no result: uPA generation, IL1B secr inh, HT1080NT lethal, HT1080 IDH1KD tx)
CCC1CCc2sc(C(=O)O)cc2C1 (stereo not given)	none
Cc1cc(=O)n2nc(N3CCC(C(=O)NCCCOC(C)C)CC3)sc2n1	none (no result: uPA generation, IL1B secr inh, HT1080NT lethal, HT1080 IDH1KD tx)
CC1=NN(C(N)=S)C(=O)C1N=Nc1ccc(Br)cc1 (stereo not given)	TDP1 cell CPT 21µM, TDP1 cell noCPT inconclusive
CC(=O)C(C(c1ccccc1)N1CCCc2ccccc21)N1CCOCC1 (stereo not given)	TDP1 cell CPT inconclusive, TDP1 cell noCPT inconclusive
CCN(CC)S(=O)(=O)c1ccc(/C=C/C(=O)Nc2cccc(F)c2)cc1	TDP1 cell CPT 21µM, TDP1 cell noCPT 21µM
CN(C)c1ccc(NC(=O)Nc2nc(C(N)C3CCCCC3)cs2)cc1 (stereo not given)	TDP1 cell CPT 18.4µM, IL1B secr inh -60.3, TDP1 cell noCPT 20.6µM, HT1080NT lethal inconclusive, HT1080 IDH1KD tx inconclusive (no result: uPA generation)
C[C@H]1[C@H](c2ccccc2)C[C@@H](C(=O)O)C1(C)C	none
COc1ccc(C(CNC(=O)c2cccc(NS(=O)(=O)c3ccccc3)c2)N(C)C)cc1 (stereo not given)	none
O=C(c1ccc(-n2cncn2)c([N+](=O)[O-])c1)N1CCN(S(=O)(=O)c2cccc(F)c2)CC1	TDP1 cell CPT inconclusive, TDP1 cell noCPT inconclusive
O=C(Nc1cccc(Cl)c1)N1CCc2ccccc2C1	TDP1 cell CPT inconclusive, TDP1 cell noCPT inconclusive
O=C1CC(c2ccc(Cl)cc2)CC(=O)C1CS(=O)(=O)c1ccccc1 (stereo not given)	IL1B secr inh -58
O=C(Nc1ccccc1)c1cc(C2CCCCN2C(=O)OCCF)on1 (stereo not given)	TDP1 cell noCPT inconclusive (no result: uPA generation)
CC(C)(C)N1C(=O)c2ccc(C(=O)Nc3cc(C(=O)O)cc(C(=O)O)c3)cc2C1=O	none
CCOC(=O)c1c(NC(=O)c2cccnc2)sc(C)c1C	TDP1 cell CPT inconclusive, IL1B secr inh -54
CCCOC(=O)c1ccc(NC(=O)c2ccccc2OC)cc1	TDP1 cell CPT inconclusive, TDP1 cell noCPT inconclusive
CCc1nc2ccc(C(=O)NCCOc3ccc(OC)cc3)cn2c1N(C)C(=O)COc1ccccc1	TDP1 cell CPT inconclusive (no result: uPA generation)
CCN(CC)C(=O)c1sc2nc(-c3ccccn3)[nH]c(=O)c2c1C	TDP1 cell CPT 23µM, TDP1 cell noCPT 12µM
CC(=O)N1CCN(C(=S)NCCc2ccccc2)CC1	none
